Most compounds without a hit are left out; they make up all but 9% or so of the library.
G9a inh: qHTS Assay for Inhibitors of Histone Lysine Methyltransferase G9a. Potency, µM (doses to about 102 µM), hits mostly inhibitors. 350,000 tested, 8.8% active. Histone-lysine N-methyltransferase EHMT2 (Homo sapiens), Q96KQ7. G9a H3K9 monomethylation, AlphaScreen, 2 h. AID 504332, 2011; note: nearly all actives have a fitted effect of over 75% in size
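Using a bead-based AlphaScreen, monomethylated H3K9 product from 2 h room-temperature reactions (G9a 20 nM, peptide 500 nM, SAM 20 uM) was detected with 0.5 ug/mL rabbit anti-H3K9me1 antibody.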
PLK1 PBD block: qHTS for Inhibitors of PLK1-PDB (polo-like kinase 1 - polo-box domain): Primary Screen. Serine/threonine-protein kinase PLK1 (Homo sapiens), P53350. Plk1 PBD binding of FITC phosphopeptide, fluorescence polarization. Potency, µM, usual class: inhibitors. 360,000 tested, 2.8% active; note: series mostly up to about 57 µM; nearly all actives have a fitted effect of over 65% in size
HP1b binding inh: HTS for Inhibitors of HP1-beta Chromodomain Interactions with Methylated Histone Tails; AlphaScreen HP1-beta / biotin-H3K9me3 peptide binding; Potency, µM (doses to about 114 µM), usual class: inhibitors; Chromobox protein homolog 1 (Homo sapiens), P83916; 390,000 tested, 0.56% active; note: nearly all actives have a fitted effect of over 70% in size
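HP1-beta protein (50 nM final) preincubated 30 min at room temperature with biotinylated H3(1-18)K9me3 peptide (50 nM) in PBS pH 7.4, 0.01% Tween-20, then compound added for 30 min. AlphaScreen streptavidin donor/nickel chelate acceptor beads (10 ug/mL final), 30 min dark, luminescence read.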
JMJD2A Tudor inh: qHTS Assay for Inhibitors of JMJD2A-Tudor Domain. AlphaScreen JMJD2A-Tudor / H3K4me3 peptide binding. Lysine-specific demethylase 4A (Homo sapiens), O75164. 390,000 tested, 4.4% active. AID 504339, 2011. Potency, µM (titrated, usually from 114 µM), hits mostly inhibitors; note: nearly all actives have a fitted effect of over 50% in size
Target sequence (O75164 whole entry, looked up, the tested form may be a part): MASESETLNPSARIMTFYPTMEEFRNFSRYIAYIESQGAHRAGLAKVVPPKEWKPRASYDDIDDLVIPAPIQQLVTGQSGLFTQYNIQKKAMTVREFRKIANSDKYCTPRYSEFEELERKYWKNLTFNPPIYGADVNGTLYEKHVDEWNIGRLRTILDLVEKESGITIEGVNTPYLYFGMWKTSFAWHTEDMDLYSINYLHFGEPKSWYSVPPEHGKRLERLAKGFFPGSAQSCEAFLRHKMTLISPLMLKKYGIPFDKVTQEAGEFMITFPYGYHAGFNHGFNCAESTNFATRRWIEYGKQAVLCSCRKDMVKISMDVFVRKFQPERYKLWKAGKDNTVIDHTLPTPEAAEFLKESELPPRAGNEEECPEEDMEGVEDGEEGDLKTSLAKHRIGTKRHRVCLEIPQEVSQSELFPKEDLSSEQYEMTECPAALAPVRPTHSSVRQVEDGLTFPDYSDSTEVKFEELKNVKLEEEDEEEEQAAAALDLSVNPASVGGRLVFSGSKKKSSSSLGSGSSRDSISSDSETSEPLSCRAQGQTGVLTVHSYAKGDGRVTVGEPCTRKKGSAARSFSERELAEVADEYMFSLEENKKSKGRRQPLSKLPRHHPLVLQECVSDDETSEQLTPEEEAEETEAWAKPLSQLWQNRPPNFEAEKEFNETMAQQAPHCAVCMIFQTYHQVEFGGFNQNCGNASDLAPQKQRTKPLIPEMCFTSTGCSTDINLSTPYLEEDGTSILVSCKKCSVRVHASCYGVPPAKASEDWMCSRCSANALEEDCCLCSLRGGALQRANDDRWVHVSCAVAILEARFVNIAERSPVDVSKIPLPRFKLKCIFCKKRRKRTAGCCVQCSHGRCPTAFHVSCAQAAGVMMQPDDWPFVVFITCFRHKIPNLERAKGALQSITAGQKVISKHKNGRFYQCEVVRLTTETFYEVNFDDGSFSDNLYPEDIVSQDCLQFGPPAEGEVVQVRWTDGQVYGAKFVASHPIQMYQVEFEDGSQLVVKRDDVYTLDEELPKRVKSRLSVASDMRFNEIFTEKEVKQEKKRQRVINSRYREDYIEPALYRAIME
BAZ2B inh: qHTS Assay for Inhibitors of BAZ2B; Bromodomain adjacent to zinc finger domain protein 2B (Homo sapiens), Q9UIF8; AlphaScreen BAZ2B-H3K14Ac peptide displacement; Potency, µM (top dose mostly 114 µM), usual class: inhibitors; 360,000 tested, 4.4% active; note: nearly all actives have a fitted effect of over 60% in size
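In this displacement format the biotinylated H3(5-23) peptide acetylated at Lys14 serves as ligand at 50 nM, with BAZ2B at 50 nM in PBS pH 7.4 containing 0.01% Tween-20. Donor and acceptor beads are 10 ug/mL final.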
12-LOX inh: Primary qHTS assay for inhibitors of human arachidonate 12S-lipoxygenase (ALOX12): Round 2; Polyunsaturated fatty acid lipoxygenase ALOX12 (Homo sapiens), P18054; purified 12hLO, xylenol orange hydroperoxide absorbance; Potency, µM (titrated, usually from 108 µM), most hits filed as inhibitors; 580,000 tested, 1.1% active
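Hydroperoxide product was detected by ferrous iron/xylenol orange as the 573 to 405 nm absorbance ratio. Arachidonic acid at 40 uM (final) was turned over for 30 min at room temperature by 150 nM human 12hLO, pH 7.0 Hepes buffer, after 15 min compound preincubation.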
A number is an active result; [ ] = remark or other dose. Calls come from the whole dose curve; as a rule, active = well fitted curve in the direction sought with a large enough effect; inconclusive = small, poorly fitted or top-dose-only effect, or another doubt; inactive = no such curve, though single readings can be large; an effect the other way counts as inactive or inconclusive.

How did COc1cc(C2C(C(=O)c3ccco3)=C(O)C(=O)N2Cc2ccccc2)ccc1O (configuration not stated) do in these assays?
G9a inh: 71µM; PLK1 PBD block: inactive; HP1b binding inh: inactive; JMJD2A Tudor inh: 56µM; BAZ2B inh: inactive; 12-LOX inh: inconclusive

What do the screens show for `Cc1ccc(Cn2c(C)c3cnn(CC(=O)NCc4cccs4)c(=O)c3c2C)cc1`?
12-LOX inh: inactive

What do the screens show for `O=C(OCCN1C(=O)c2cccc3c(N4CCOCC4)ccc(c23)C1=O)c1ccc(Cl)cc1`?
G9a inh: inactive; PLK1 PBD block: inconclusive; HP1b binding inh: inactive; JMJD2A Tudor inh: inactive; BAZ2B inh: inactive; 12-LOX inh: inactive

What do the screens show for `COC(=O)c1ccc2nc(NC(=O)CCS(=O)(=O)c3ccccc3)sc2c1`?
G9a inh: inconclusive; PLK1 PBD block: inactive; HP1b binding inh: inactive; JMJD2A Tudor inh: inactive; BAZ2B inh: inactive

How did CCCCN(CC)S(=O)(=O)c1ccc(C(=O)N(CCCN(C)C)c2nc3cc(C)cc(C)c3s2)cc1 do in these assays?
G9a inh: 45µM; PLK1 PBD block: inactive; HP1b binding inh: inactive; JMJD2A Tudor inh: inconclusive; BAZ2B inh: inconclusive; 12-LOX inh: inconclusive

How did O=C(CCN1C(=O)/C(=C/c2cccs2)SC1=S)Nc1ccc(C(=O)O)cc1 do in these assays?
G9a inh: inconclusive; PLK1 PBD block: inactive; HP1b binding inh: inactive; JMJD2A Tudor inh: inconclusive; BAZ2B inh: 56µM; 12-LOX inh: inactive

How did CNC(=O)COC(=O)/C=C/c1c(C)nn(-c2ccccc2)c1C do in these assays?
G9a inh: 50µM; PLK1 PBD block: inactive; HP1b binding inh: inactive; JMJD2A Tudor inh: inactive; BAZ2B inh: inactive; 12-LOX inh: inactive

What do the screens show for `CN(C)c1ccc(C=Nc2ccc(Nc3ccccc3)cc2)cc1`?
12-LOX inh: 7.9µM

What do the screens show for `COc1ccccc1Cc1c(C2CCCCC2)nc2ccc(Cl)cn12`?
PLK1 PBD block: inactive; 12-LOX inh: inactive

How did O=C(O)c1ccccc1NCCO do in these assays?
G9a inh: 50.1µM; PLK1 PBD block: inactive; HP1b binding inh: inactive; JMJD2A Tudor inh: inactive; 12-LOX inh: inactive

How did CCOC(=O)C1=C(CN2CCN(C(=O)c3ccco3)CC2)NC(=O)NC1c1ccc(OC(C)C)cc1 (configuration not stated) do in these assays?
G9a inh: inactive; PLK1 PBD block: inactive; HP1b binding inh: inactive; JMJD2A Tudor inh: inactive; BAZ2B inh: inconclusive; 12-LOX inh: inactive

How did c1ccc(CNc2ncncc2-c2nc(-c3ccccc3)no2)cc1 do in these assays?
12-LOX inh: inactive

Results for COc1cc(NS(=O)(=O)c2ccc3[nH]c4c(c3c2)CCCC4)cc(OC)c1OC ?
G9a inh: inconclusive; HP1b binding inh: inactive; JMJD2A Tudor inh: inconclusive; BAZ2B inh: inconclusive; 12-LOX inh: inconclusive

How did CCN(CC)S(=O)(=O)c1ccc(Cl)c(NC(=O)c2ccccc2C)c1 do in these assays?
G9a inh: inactive[12.7 µM]; PLK1 PBD block: 21µM; HP1b binding inh: inactive; JMJD2A Tudor inh: inactive[11.4 µM]; BAZ2B inh: inactive; 12-LOX inh: inactive

How did O=C1c2cccc3c([N+](=O)[O-])ccc(c23)C(=O)N1Cc1cccnc1 do in these assays?
G9a inh: inconclusive; PLK1 PBD block: inconclusive; HP1b binding inh: inconclusive; JMJD2A Tudor inh: inactive; BAZ2B inh: 40µM; 12-LOX inh: inactive

Results for O=c1cc(CSc2nnc(-c3cccs3)n2Cc2ccccc2)nc2sc3ccccc3n12 ?
G9a inh: inconclusive; PLK1 PBD block: inactive; HP1b binding inh: inactive; JMJD2A Tudor inh: inactive; BAZ2B inh: 45µM; 12-LOX inh: inactive

How did CCN(CC)c1ccc(C2CC(=O)Nc3cc(OC)c(OC)cc32)cc1 (configuration not stated) do in these assays?
G9a inh: inconclusive; PLK1 PBD block: inactive; HP1b binding inh: inactive; JMJD2A Tudor inh: 50µM; BAZ2B inh: 45µM; 12-LOX inh: inconclusive

Results for Cc1ccc2cn[nH]c2c1NC(=S)NC(=O)c1ccccc1 ?
G9a inh: inactive; PLK1 PBD block: inactive; HP1b binding inh: inactive; JMJD2A Tudor inh: inactive; BAZ2B inh: inactive; 12-LOX inh: inconclusive

Results for O=C(NCCCN1CCOCC1)c1cc(-c2ccc(F)cc2)nc2ccccc12 ?
G9a inh: inactive[12.7 µM]; PLK1 PBD block: inactive; HP1b binding inh: inactive; JMJD2A Tudor inh: inactive; BAZ2B inh: inactive; 12-LOX inh: inactive

How did O=C(/C=C/c1cccc([N+](=O)[O-])c1)NC(=S)Nc1ccccc1C(=O)O do in these assays?
G9a inh: 45µM; BAZ2B inh: inactive

What do the screens show for `Cc1ccc(NC(=O)Cn2nc(Cc3ccncc3)c3ccccc3c2=O)c(Cl)c1`?
G9a inh: inactive; HP1b binding inh: inactive; JMJD2A Tudor inh: inconclusive; BAZ2B inh: 71µM; 12-LOX inh: inactive

How did COC(C[C@H](O)C[C@@H](O)[C@H](C)OCc1ccccc1)OC do in these assays?
G9a inh: inactive; PLK1 PBD block: inactive; HP1b binding inh: inactive; JMJD2A Tudor inh: inactive; BAZ2B inh: inactive; 12-LOX inh: inactive

What do the screens show for `CC(O)CNc1nc2sc3c(c2c(=O)n1Cc1ccco1)CCCCC3` (configuration not stated)?
PLK1 PBD block: inactive; HP1b binding inh: inactive; JMJD2A Tudor inh: inactive; BAZ2B inh: inactive; 12-LOX inh: inactive

How did CC(=O)c1ccc([C@@H]2C[C@]34CN(Cc5cccc(C(F)(F)F)c5)S(=O)(=O)[C@H]3C[C@H]2O4)cc1 do in these assays?
G9a inh: inactive; PLK1 PBD block: inactive; HP1b binding inh: inactive; JMJD2A Tudor inh: inactive; BAZ2B inh: inactive; 12-LOX inh: inactive

What do the screens show for `COc1ccc(CNC(=O)Cn2cc(C(F)(F)F)ccc2=O)cc1`?
G9a inh: 50µM; PLK1 PBD block: inactive; HP1b binding inh: inactive; JMJD2A Tudor inh: inactive; BAZ2B inh: inactive; 12-LOX inh: inactive
